Bioassay records from PubChem BioAssay.
DT40 TDP1 no CPT: qHTS for Inhibitors of human tyrosyl-DNA phosphodiesterase 1 (TDP1): qHTS in cells in absence of CPT | DT40 Tdp1-/- hTDP1 cells, no CPT, ATP luminescence, 48 h | Potency, µM (highest dose often 46.2 µM), for the others: top-dose activity change, negative = growth inhibition, actives largely listed as inhibitors | 420,000 tested, 15% active | AID 686978, 2013; also: potency is read from the fitted curve at half-maximal effect; nearly all actives have a fitted effect of over 55% in size
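Growth of hTDP1-complemented DT40 Tdp1-knockout cells is measured by ATP luminescence after at least 48 hr compound exposure at 37 °C, with DMSO substituting for the 20 nM CPT used in the parallel screen.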
LDHA inh: LDHA (human) enzyme inhibition; P00338; purified LDHA, NADH/diaphorase-resazurin fluorescence; stronger effect = lower value; activity change, % (values are at about 110 or 230 µM); 480,000 tested, 0.15% active; AID 1347041; in the data active = activity change below about -30%; inconclusive = mostly about -25% to -30%;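 also: plate controls were DMSO wells for no effect and wells without enzyme for full effect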
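Resorufin fluorescence (ex540/em590), read at 0 and 20 min after diaphorase/resazurin addition, reports the NADH left after a 5 min room-temperature reaction of 2 nM human LDH5 with 0.06 mM NADH and 0.2 mM pyruvate.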
IL1B secr inh: inflammasome signaling inhibition, IL-1 beta readout. THP-1 LPS/ATP IL-1B secretion, AlphaLISA, 16 h; stronger effect = lower value. activity change, % at 57.5 µM. 360,000 tested, 4.7% active. AID 743279; in the data active = activity change below about -50%; inconclusive = mostly about -30% to -49%
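THP-1 cells pretreated 1 hr with compounds (up to 57.5 uM final), then stimulated with LPS (250 ng/mL final) plus ATP (1.25 mM final); secreted IL-1B measured by AlphaLISA after 16 hr, decreased signal indicating inhibition.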
RORg inh: ROR gamma (mouse) transcription inhibition | Drosophila S2 Gal4-RORgamma UAS-luciferase reporter, 20 h | Potency, µM (series often up to 53.6 µM), for inactives: at the highest dose activity change, negative = inhibition, most hits filed as inhibitors | AID 2551 | 310,000 tested, 5.4% active; also: potency is read from the fitted curve at half-maximal effect; nearly all actives have a fitted effect of over 60% in size
Target sequence (P51450 whole entry, looked up, the tested form may be a part): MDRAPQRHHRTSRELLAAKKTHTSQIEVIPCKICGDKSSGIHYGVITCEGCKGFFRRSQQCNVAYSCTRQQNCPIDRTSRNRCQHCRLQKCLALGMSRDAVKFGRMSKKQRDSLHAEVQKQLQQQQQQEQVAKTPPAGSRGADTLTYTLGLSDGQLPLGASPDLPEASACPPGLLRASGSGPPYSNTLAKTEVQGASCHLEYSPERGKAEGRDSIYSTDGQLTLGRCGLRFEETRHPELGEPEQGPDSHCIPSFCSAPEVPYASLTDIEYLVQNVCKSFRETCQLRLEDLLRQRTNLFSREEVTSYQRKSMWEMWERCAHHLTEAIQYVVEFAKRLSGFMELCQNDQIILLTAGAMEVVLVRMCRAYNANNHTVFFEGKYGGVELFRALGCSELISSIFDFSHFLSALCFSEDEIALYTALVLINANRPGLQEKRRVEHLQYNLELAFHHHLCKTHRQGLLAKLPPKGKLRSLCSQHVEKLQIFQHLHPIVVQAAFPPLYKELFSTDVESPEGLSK
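Luminescence from a UAS-regulated Photinus luciferase reporter in stably transfected Drosophila Schneider cells is measured; decreased signal marks ROR gamma inhibition. Fusion expression is induced by 700 uM copper sulfate for 20 hr.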
DT40 TDP1 CPT: DT40-hTDP1 cell growth loss with CPT. chicken DT40 Tdp1-/-;hTDP1 cells + 20 nM CPT, ATP luminescence, 48 h. Potency, µM (series often up to 46.2 µM), without a hit: at the highest dose activity change, negative = growth inhibition, most hits filed as inhibitors. 420,000 tested, 12% active. AID 686979; also: potency is read from the fitted curve at half-maximal effect; nearly all actives have a fitted effect of over 55% in size
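Chicken DT40 Tdp1-/- cells stably complemented with human TDP1 were seeded at 400 cells/well in medium containing 20 nM camptothecin, exposed to pin-transferred compounds, and grown at 37 °C for at least 48 hr. Viability was read as ATP luminescence.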
VP16 counter: counter-screen for ROR gamma inhibitors: Gal4-VP16 reporter; Drosophila S2 Gal4-VP16 UAS-luciferase, luminescence, 20 h; Potency, µM (doses to about 53.6 µM), inactives show top-dose activity, negative = inhibition, hits mostly inhibitors; 310,000 tested, 3.5% active; AID 2546;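 also: Gal4-VP16 expression switched on by copper sulfate through the metallothionein promoter; potency is read from the fitted curve at half-maximal effect; nearly all actives have a fitted effect of over 50% in size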
Active calls of the source: *. Hits are enriched below; roughly 18% of the tested compounds scored in any of these assays. Unless noted, calls follow the shape of the dose curve; as a rule, active = well fitted curve in the direction sought with a large enough effect; inconclusive = small, poorly fitted or top-dose-only effect, or another doubt; inactive = no such curve, though single readings can be large; an effect the other way counts as inactive or inconclusive. Unless noted, % is scaled to controls: 0 for no effect and ±100 for the full control effect.

How did CC(Oc1ccc(Br)cc1)C(=O)N(Cc1ccccc1)c1c(N)n(Cc2ccccc2)c(=O)[nH]c1=O (configuration not stated) do in these assays?
DT40 TDP1 no CPT: 21µM*; LDHA inh: -12; IL1B secr inh: inconclusive; DT40 TDP1 CPT: 23µM*

Results for CN(C)c1ccc(Nc2nc(N)c([N+](=O)[O-])c(N3CCOCC3)n2)cc1 ?
DT40 TDP1 no CPT: 26µM*; LDHA inh: 11; IL1B secr inh: -87*; RORg inh: 24%; DT40 TDP1 CPT: inconclusive; VP16 counter: -2%

How did CCOC(=O)c1sc(NC(=O)C(CC)OC(=O)C(CC(C)C)NC(=O)c2ccccc2)nc1C (configuration not stated) do in these assays?
DT40 TDP1 no CPT: -12%; LDHA inh: 0; IL1B secr inh: -22; RORg inh: 14%; DT40 TDP1 CPT: -11%; VP16 counter: -3%

What do the screens show for `O=C(NCC1OCCc2ccccc21)c1ccc(NC(=O)c2ccccc2Cl)cc1` (configuration not stated)?
DT40 TDP1 no CPT: inconclusive; LDHA inh: -8; IL1B secr inh: -73*; RORg inh: 25%; DT40 TDP1 CPT: -21%; VP16 counter: inconclusive

How did CC(c1ccccc1)n1c(SCC(=O)N2CC(=O)Nc3ccccc32)nc2ccccc2c1=O (configuration not stated) do in these assays?
DT40 TDP1 no CPT: 21µM*; LDHA inh: -3; IL1B secr inh: -3; RORg inh: 34%; DT40 TDP1 CPT: 26µM*; VP16 counter: -8%

How did Cc1cnc(CNc2ncnc3ccc(-c4ccccc4C)cc23)cn1 do in these assays?
DT40 TDP1 no CPT: inconclusive; RORg inh: 3%; DT40 TDP1 CPT: 16µM*; VP16 counter: -27%

What do the screens show for `C(=C\c1ccc2ccccc2n1)/c1ccccc1`?
DT40 TDP1 no CPT: inconclusive; LDHA inh: -3; IL1B secr inh: 6; RORg inh: 0%; DT40 TDP1 CPT: inconclusive; VP16 counter: -8%

How did Cc1ccc(-c2nnc(Cn3cnc(C#N)n3)o2)cc1 do in these assays?
LDHA inh: 1

How did C=CCOC(=O)/C(=C/c1cccc2ccccc12)NC(=O)c1ccccc1 do in these assays?
DT40 TDP1 no CPT: 23µM*; LDHA inh: 0; IL1B secr inh: -10; RORg inh: 45%; DT40 TDP1 CPT: 29µM*; VP16 counter: inconclusive

Results for C/C(=N/Nc1ccc(Cl)c(Cl)c1)c1ccc(C#N)cc1 ?
LDHA inh: 5

Results for Cc1nc(NC(=O)c2c(-c3ccccc3)c(-c3ccccc3)nn(C)c2=O)sc1C ?
DT40 TDP1 no CPT: 0.58µM*; LDHA inh: -9; DT40 TDP1 CPT: 0.46µM*

What do the screens show for `CCCCCCCC/C=C\CCCCCCCC(=O)N[C@@H](CO)Cc1ccc(O)cc1`?
DT40 TDP1 no CPT: 11µM*; RORg inh: 2%; DT40 TDP1 CPT: 12µM*; VP16 counter: inconclusive

How did COc1cccc(C(=O)N2c3ccc(C)cc3C(C)(c3ccccc3)CC2(C)C)c1 (configuration not stated) do in these assays?
DT40 TDP1 no CPT: 23µM*; LDHA inh: -6; DT40 TDP1 CPT: inconclusive

How did CCCCNC(=S)N=Nc1c(O)n(Cc2ccccc2)c2ccccc12 do in these assays?
DT40 TDP1 no CPT: 2.6µM*; LDHA inh: -2; IL1B secr inh: -27; RORg inh: 6.3µM*; DT40 TDP1 CPT: 16µM*; VP16 counter: 6.3µM*

What do the screens show for `CCCC(=O)NC(c1ccc(N(C)C)cc1)c1ccc2cccnc2c1O` (configuration not stated)?
DT40 TDP1 no CPT: 0.92µM*; LDHA inh: 28; IL1B secr inh: 172; RORg inh: 2.5µM*; DT40 TDP1 CPT: 0.65µM*; VP16 counter: 2.8µM*

How did CC(=O)N1CCN(C(=O)c2ccc(Cl)c(S(=O)(=O)N3CCc4ccccc43)c2)CC1 do in these assays?
DT40 TDP1 no CPT: inconclusive; LDHA inh: -7; IL1B secr inh: 27; DT40 TDP1 CPT: -27%

What do the screens show for `COc1ccc(-c2onc(C)c2C)cc1S(=O)(=O)NCc1ccc(Br)cc1`?
DT40 TDP1 no CPT: 13µM*; LDHA inh: 4; DT40 TDP1 CPT: 10µM*

What do the screens show for `CCN(CCCNC(=O)C1CCN(S(=O)(=O)N2CCOCC2)CC1)c1cccc(C)c1`?
DT40 TDP1 no CPT: 16µM*; LDHA inh: 3; IL1B secr inh: -13; RORg inh: 1%; DT40 TDP1 CPT: inconclusive; VP16 counter: 0%

What do the screens show for `Cn1c(=O)c2c(ncn2Cc2ccc(Cl)cc2)n(C)c1=O`?
DT40 TDP1 no CPT: 16µM*; LDHA inh: 5; IL1B secr inh: 8; RORg inh: inconclusive; DT40 TDP1 CPT: 5.8µM*; VP16 counter: -27%

How did Cc1ccc(NC(=O)CN(C)C(=O)c2ccc(OCc3cn4ccccc4n3)cc2)cc1 do in these assays?
DT40 TDP1 no CPT: -22%; LDHA inh: -11; IL1B secr inh: 32; DT40 TDP1 CPT: inconclusive

What do the screens show for `COc1ccc(NC(=O)CSc2nc(-c3ccc(F)cc3)c3cccc(C)c3n2)cc1`?
DT40 TDP1 no CPT: inconclusive; LDHA inh: -11; DT40 TDP1 CPT: inconclusive

Results for CCCCn1c(Br)nc2c(=O)n(C)c(=O)n(C)c21 ?
LDHA inh: -20

How did CC(=O)Nc1ccc(NC(=O)c2cc(-c3ccco3)nc3ccccc23)cc1 do in these assays?
LDHA inh: 12

Results for COc1ccc(S(=O)(=O)N2CCCN(CC(=O)Nc3ccccc3F)CC2)cc1 ?
DT40 TDP1 no CPT: inconclusive; LDHA inh: -6; IL1B secr inh: -4; RORg inh: -4%; DT40 TDP1 CPT: -28%; VP16 counter: 4%

Results for Cc1cc(C)cc(NC(=O)CSc2ccc(-c3ccccn3)nn2)c1 ?
DT40 TDP1 no CPT: inconclusive; LDHA inh: 1; IL1B secr inh: 61; RORg inh: -24%; DT40 TDP1 CPT: 16µM*; VP16 counter: -3%

What do the screens show for `CC(OC(=O)c1cc(=O)c2cc(Cl)ccc2o1)C(=O)NC1CC1` (configuration not stated)?
LDHA inh: 0

How did Cn1nc(C(F)(F)F)c(Br)c1C(=O)Nc1sc2c(c1C#N)CCC2 do in these assays?
LDHA inh: -1

How did COc1ccc(-n2nnnc2C(c2cccc3ccccc23)N2CCN(C/C=C/c3ccccc3)CC2)cc1 (configuration not stated) do in these assays?
DT40 TDP1 no CPT: 8.2µM*; LDHA inh: -10; IL1B secr inh: -19; DT40 TDP1 CPT: 7.3µM*
